Assay outcomes deposited in PubChem BioAssay by National Center for Advancing Translational Sciences (NCATS).
Only some compounds are listed: those with a hit (about 8.1% of all), similar ones and a draw of the others.
MCF10A rerep: A quantitative high throughput screen for small molecules that induce DNA re-replication in MCF 10a normal breast cells; hit rate 2.9% among 350,000; MCF 10A DNA re-replication, Hoechst nuclear intensity, 48 h; AID 624296, 2012; Potency, µM (top dose mostly 46.1 µM), for the others: at the highest dose activity, positive = re-replication, usual class: activators; note: % of control where 0% means no effect; nearly all actives have a fitted effect of over 50% in size
SW480 rerep: A quantitative high throughput screen for small molecules that induce DNA re-replication in SW480 colon adenocarcinoma cells; SW480 DNA re-replication, Hoechst DNA content imaging, 48 h; hit rate 1.8% among 340,000; Potency, µM (doses to about 46.1 µM), for the others: at the top dose re-replication activation, usual class: activators; AID 624297, 2012; note: % of control where 0% means no effect; nearly all actives have a fitted effect of over 55% in size
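250 cells/well; 23 nL cpd via pin tool; 48 hr, 37 C, 5% CO2; Hoechst 40 min; imager read of total nuclear intensity, ex 405/em 500-530 nm.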
ELG1 repair inh: qHTS screen for small molecules that inhibit ELG1-dependent DNA repair in human embryonic kidney (HEK293T) cells expressing luciferase-tagged ELG1; HEK293T ELG1-luciferase reporter, luminescence, 16 h; DNA damage induced by 5-fluorouridine; Potency, µM (doses to about 46.1 µM), inactives show at the top dose activity change, negative = inhibition, usual class: inhibitors; hit rate 2.3% among 330,000; note: % is set by controls: 0 for no effect and ±100 for the full control effect; nearly all actives have a fitted effect of over 55% in size
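Luminescence from the luciferase reporter, measured 30 min after ONE-Glo reagent at room temperature, was the read-out. Beforehand, 2,000 cells per well were exposed for 16 hr at 37 °C to 5-fluorouridine together with compound or vehicle.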
KB-V1 cytotox: qHTS assay for MDR1-selective chemotherapeutics: Primary screen using the drug-selected MDR subline cells KB-V1. KB-V1 MDR cells viability, CellTiter-Glo, 72 h. Potency, µM (series often up to 46.1 µM), usual class: cytotoxic. hit rate 3.4% among 400,000. AID 1347076, 2019; note: % is set by controls: 0 for no effect and ±100 for the full control effect; nearly all actives have a fitted effect of over 60% in size
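Cytotoxicity via CellTiter-Glo luminescence after 72 h compound exposure at 37 degrees C. Cells: drug-selected KB-V1 line, DMEM phenol-red free plus 10% FBS. Compounds tested at multiple concentrations; normalized data fitted to concentration-effect curves.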
KB-3-1 tox: qHTS assay for MDR1-selective chemotherapeutics: Primary screen using the parental adenocarcinoma cell KB-3-1. KB-3-1 viability, CellTiter-Glo ATP luminescence, 72 h. Potency, µM (top dose mostly 46.1 µM), most hits filed as cytotoxic. hit rate 1.4% among 400,000. AID 1347075, 2019; note: % is set by controls: 0 for no effect and ±100 for the full control effect; nearly all actives have a fitted effect of over 60% in size
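KB-3-1 parental drug-naive adenocarcinoma cells in DMEM/10% FBS, incubated 72 h at 37 C with pin-transferred compounds across a concentration series. Viability by CellTiter-Glo luminescence; concentration-response curves fitted after normalization.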
* = called active by the depositor; [ ] = remark or other dose. Calls come from the whole dose curve; as a rule, active = well fitted curve in the direction sought with a large enough effect; inconclusive = small, poorly fitted or top-dose-only effect, or another doubt; inactive = no such curve, though single readings can be large; an effect the other way counts as inactive or inconclusive. Potency is the fitted concentration of half-maximal effect.

Results for CCc1ccc(-n2nc(C)c3c(C(=O)N4CCN(c5cccc(Cl)c5)CC4)cc(C)nc32)cc1 ?
KB-V1 cytotox: inactive; KB-3-1 tox: inactive

Results for CCc1sc(C(=O)Nc2cccc(C(C)=O)c2)cc1C ?
MCF10A rerep: -1%; SW480 rerep: -223%; ELG1 repair inh: inconclusive; KB-V1 cytotox: 21µM*; KB-3-1 tox: inactive

What do the screens show for `C=CCn1c(NC(=O)c2ccc(C)cc2)c(C#N)sc1=N`?
MCF10A rerep: inconclusive; SW480 rerep: 1%; ELG1 repair inh: inconclusive; KB-V1 cytotox: 1.3µM*; KB-3-1 tox: 5.2µM*

How did COc1cc(OC)c(-c2nn3c(C4CCCCC4)nnc3s2)cc1OC do in these assays?
MCF10A rerep: -5%; SW480 rerep: -2%; ELG1 repair inh: 21µM*; KB-V1 cytotox: inconclusive; KB-3-1 tox: inconclusive

What do the screens show for `COc1ccc(-c2cc(C(=O)NCC3CCCO3)c3ccccc3n2)cc1` (stereo not given)?
MCF10A rerep: -15%; SW480 rerep: -10%; ELG1 repair inh: -6%; KB-V1 cytotox: inactive; KB-3-1 tox: inactive

What do the screens show for `O=C(NCc1ccccc1)C1c2ccccc2OCC(=O)N1CC(F)(F)F` (stereo not given)?
KB-V1 cytotox: inactive; KB-3-1 tox: inactive

Results for Nc1ccc(Br)cc1C(NCC(=O)O)c1ccccc1 (stereo not given) ?
MCF10A rerep: -2%; SW480 rerep: 6.5µM*; ELG1 repair inh: 11%; KB-V1 cytotox: inactive; KB-3-1 tox: inactive

Results for CC(=O)c1cccc(NC(=O)CSc2ncc3c(n2)-c2cc(Cl)ccc2N(Cc2ccccc2)S3(=O)=O)c1 ?
KB-V1 cytotox: inactive; KB-3-1 tox: inactive

How did COc1cc(C2C(c3ccccc3)C(c3cc(OC)cc(=O)o3)C2c2ccccc2)oc(=O)c1 (stereo not given) do in these assays?
MCF10A rerep: inconclusive; SW480 rerep: 6%; KB-V1 cytotox: 6.5µM*; KB-3-1 tox: inactive

What do the screens show for `O=C1CCC(OCc2ccccc2)CCN1[C@H](CSc1ccccc1)Cc1ccccc1` (stereo not given in full)?
KB-V1 cytotox: inactive; KB-3-1 tox: inconclusive

How did COc1cccc(Oc2nc(-c3ccncc3)nc3ccccc23)c1 do in these assays?
MCF10A rerep: 18µM*; SW480 rerep: -6%[9.22 µM]; ELG1 repair inh: -19%; KB-V1 cytotox: inconclusive; KB-3-1 tox: inconclusive

What do the screens show for `COc1cccc(C2C(C(=O)c3ccc(C)o3)=C(O)C(=O)N2CCN2CCOCC2)c1` (stereo not given)?
MCF10A rerep: 0%; SW480 rerep: 0%; ELG1 repair inh: 21µM*; KB-V1 cytotox: inactive; KB-3-1 tox: inactive

How did O=c1c2ccccc2nc(-c2ccccc2)n1Cc1ccccc1 do in these assays?
MCF10A rerep: inconclusive; SW480 rerep: -3%; ELG1 repair inh: inconclusive; KB-V1 cytotox: inactive; KB-3-1 tox: inactive

Results for CCCCn1nnnc1C(c1cc2ccccc2o1)N1CCN(c2c(C)cccc2C)CC1 (stereo not given) ?
KB-V1 cytotox: inactive; KB-3-1 tox: inconclusive

What do the screens show for `COc1ccc(-n2nc(C(=O)NCC(=O)N3CCCCCC3)c3ccccc3c2=O)cc1`?
MCF10A rerep: 6%; SW480 rerep: -4%; ELG1 repair inh: 17%; KB-V1 cytotox: inactive; KB-3-1 tox: inactive

How did COc1ccccc1N=c1scc(-c2ccc3c(c2)NC(=O)CO3)n1CC1CCCO1 (stereo not given) do in these assays?
MCF10A rerep: inconclusive; SW480 rerep: 4%; ELG1 repair inh: 16µM*; KB-V1 cytotox: inactive; KB-3-1 tox: inactive

How did N#CC1=C(N)Oc2c(oc(CO)cc2=O)C1c1ccccc1[N+](=O)[O-] (stereo not given) do in these assays?
MCF10A rerep: inconclusive; SW480 rerep: 5.8µM*; ELG1 repair inh: -14%; KB-V1 cytotox: inactive; KB-3-1 tox: inactive

How did COc1ccc(C(=O)NCC23C=CC(O2)C2C(=O)N(Cc4ccccc4)C(=O)C23)cc1 (stereo not given) do in these assays?
MCF10A rerep: 1%; SW480 rerep: -2%; ELG1 repair inh: 16µM*; KB-V1 cytotox: inactive; KB-3-1 tox: inactive

Results for Nc1c(C(=O)Nc2ccc(F)c(F)c2)sc2nc(-c3ccncc3)ccc12 ?
KB-V1 cytotox: inactive; KB-3-1 tox: inactive

How did N=c1ccn(Cc2ccc(Cl)c(Cl)c2)cc1 do in these assays?
MCF10A rerep: 9%; SW480 rerep: 0%; ELG1 repair inh: 4.6µM*; KB-V1 cytotox: inactive; KB-3-1 tox: inconclusive

How did Cc1ccccc1Nc1nc(N)nc(COC(=O)c2cccc(S(=O)(=O)NCc3ccccc3)c2)n1 do in these assays?
MCF10A rerep: inconclusive; SW480 rerep: 1%; ELG1 repair inh: inconclusive; KB-V1 cytotox: inactive; KB-3-1 tox: inactive

Results for Cc1ccc(NC(=O)c2ccc(N3CCOCC3)c([N+](=O)[O-])c2)cc1S(=O)(=O)N1CCOCC1 ?
MCF10A rerep: 1%; SW480 rerep: -10%; ELG1 repair inh: 21µM*; KB-V1 cytotox: inconclusive; KB-3-1 tox: 21µM*

Results for Cc1cc(NC(=O)COc2ccc3ccccc3c2Br)no1 ?
MCF10A rerep: 28%; SW480 rerep: -10%; ELG1 repair inh: 0%; KB-V1 cytotox: inactive; KB-3-1 tox: inactive

Results for COC(=O)c1cn(-c2ccccc2)nc1-c1ccncc1 ?
MCF10A rerep: 15%; SW480 rerep: -4%; ELG1 repair inh: 0%; KB-V1 cytotox: inactive; KB-3-1 tox: inactive

Results for Cc1ccccc1C(=O)NNC(=O)C1CC(=O)N(Cc2ccccc2)C1 (stereo not given) ?
MCF10A rerep: 0%; SW480 rerep: -7%; ELG1 repair inh: 14%; KB-V1 cytotox: inactive; KB-3-1 tox: inactive

Results for O=C(Nc1ccccc1F)Nc1cccc2ccc(O)cc12 ?
MCF10A rerep: 3%; SW480 rerep: -4%; ELG1 repair inh: 13µM*; KB-V1 cytotox: inactive; KB-3-1 tox: inactive

What do the screens show for `O=C(NC(=S)Nc1ccc(F)cc1)c1ccc2c(c1)OCCO2`?
MCF10A rerep: 0%; SW480 rerep: 2%; ELG1 repair inh: inconclusive; KB-V1 cytotox: inactive; KB-3-1 tox: 13µM*

What do the screens show for `COc1ccc(C(=O)/C=C/c2ccsc2)cc1CSCC(=O)O`?
MCF10A rerep: 18µM*; SW480 rerep: inconclusive; ELG1 repair inh: 2%; KB-V1 cytotox: inactive; KB-3-1 tox: inactive

Results for Cc1ccc2nc(SCc3cccc([N+](=O)[O-])c3)nc(C)c2c1 ?
MCF10A rerep: inconclusive; SW480 rerep: 1%; ELG1 repair inh: 9%; KB-V1 cytotox: inconclusive; KB-3-1 tox: inactive
